Reference: PubChem BioAssay

Experiments:
[1] = system: Human papillomavirus type 1a protein E7 (residues 44-93); experiment: HPV1a E7 fragment binders on microarrays, primary screen, biochemical, small-molecule microarray, residues 44-93, 635 nm fluorescence (AID 1108); details: small-molecule microarray binding, fluorescence 635 nm; higher = more signal;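 also: E7 fragment applied at 1 µg/mL in TBST for 1 h at 4 C; score combines spot fluorescence with its signal to noise ratio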
[2] = modulators of HCV replicon luciferase signal, primary screen, HCV replication inhibitor project, Huh7 cells, luciferase reporter (AID 1109); details: 48 h, higher = more signal;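 also: huh7 hepatoma cells harbouring a luciferase neomycin HCV replicon reporter; luciferase luminescence as measure of HCV replicon replication; test concentration not given here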
[3] = target: Left-right determination factor 2 (Homo sapiens) (UniProt O00292); experiment: LEFTY2 binders on small-molecule microarrays, primary screen, biochemical, small-molecule microarray, 635 nm fluorescence scan (AID 1110); details: LEFTY2 binding, higher = more signal
[4] = target: Calmodulin-1 (Homo sapiens) (UniProt P0DP23); experiment: CALM1 binders on microarrays, EGTA buffer, profiling panel, biochemical, small-molecule microarray, Cy5-labelled CALM1 (AID 1111); details: Cy5-CALM1 binding fluorescence, higher = more signal;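 also: labelled calmodulin applied in Tris saline Tween buffer holding calcium plus EGTA and DTT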
[5] = target: Calmodulin-1 (Homo sapiens) (UniProt P0DP23); experiment: calcium-bound CALM1 binders on microarrays, profiling panel, artefact control for SMM control-protein annotation, biochemical, small-molecule microarray, Cy5-labelled CALM1, plus calcium (AID 1112); details: Cy5-CALM1 binding fluorescence, higher = more signal;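 also: score merges spot fluorescence with signal to noise from triplicate slides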
[6] = small-molecule microarray binders of probe aWnt5a, primary screen, biochemical, biotinylated probe, 635/667 nm fluorescence (AID 1113); details: higher = more signal;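 also: score merges 667 nm fluorescence intensity with signal-to-noise per printed feature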
[7] = small-molecule microarray binders of probe aShh, primary screen, biochemical, biotinylated probe, 635/667 nm fluorescence (AID 1114); details: higher = more signal;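 also: probe is biotin-labelled aShh protein from a stem cell growth factor screen; measures binding of labelled protein to compounds printed on the slide; score merges feature fluorescence at 667 nm with signal-to-noise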
[8] = small-molecule microarray binders of probe aNog, primary screen, biochemical, biotinylated probe, 635/667 nm fluorescence (AID 1115); details: higher = more signal;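 also: probe is biotinylated aNog protein used at 0.15 µg/mL for 1 h at 4 C; z-score combines 667 nm fluorescence of each spot with its signal to noise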
[9] = target: Torsin-1A-interacting protein 1 (Homo sapiens) (UniProt Q5JTV8); experiment: LAP1 binders from COS7 cell lysate, primary screen, small-molecule microarray, 635/667 nm fluorescence (AID 1116); details: COS7-hLAP1 lysate binding, 635 nm fluorescence, higher = more signal
[10] = target: Alpha-bungarotoxin (Bungarus multicinctus) (UniProt P60615); experiment: alpha-bungarotoxin binders on microarray, profiling panel, artefact control for SMM control protein annotation, biochemical, small-molecule microarray, Alexa647 label, 635/667 nm fluorescence (AID 1117); details: alpha-BTX-A647 binding fluorescence, higher = more signal
Sequence of Alpha-bungarotoxin (Bungarus multicinctus) (P60615 whole entry, looked up): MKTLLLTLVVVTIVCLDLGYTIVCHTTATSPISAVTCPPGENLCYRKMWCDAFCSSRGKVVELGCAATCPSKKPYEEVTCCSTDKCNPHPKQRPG

Sequence of Left-right determination factor 2 (Homo sapiens) (O00292 whole entry, looked up): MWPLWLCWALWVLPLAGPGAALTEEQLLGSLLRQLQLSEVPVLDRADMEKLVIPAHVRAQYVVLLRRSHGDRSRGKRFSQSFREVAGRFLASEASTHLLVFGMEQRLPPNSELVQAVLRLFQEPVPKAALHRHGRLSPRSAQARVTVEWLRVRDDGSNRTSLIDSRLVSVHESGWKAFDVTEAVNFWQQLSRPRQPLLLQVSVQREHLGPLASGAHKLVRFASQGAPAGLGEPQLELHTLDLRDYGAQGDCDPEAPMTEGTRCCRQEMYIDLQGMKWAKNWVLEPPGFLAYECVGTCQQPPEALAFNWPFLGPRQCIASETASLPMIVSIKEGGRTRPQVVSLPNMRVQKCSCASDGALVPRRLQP
Sequence of Torsin-1A-interacting protein 1 (Homo sapiens) (Q5JTV8 whole entry, looked up): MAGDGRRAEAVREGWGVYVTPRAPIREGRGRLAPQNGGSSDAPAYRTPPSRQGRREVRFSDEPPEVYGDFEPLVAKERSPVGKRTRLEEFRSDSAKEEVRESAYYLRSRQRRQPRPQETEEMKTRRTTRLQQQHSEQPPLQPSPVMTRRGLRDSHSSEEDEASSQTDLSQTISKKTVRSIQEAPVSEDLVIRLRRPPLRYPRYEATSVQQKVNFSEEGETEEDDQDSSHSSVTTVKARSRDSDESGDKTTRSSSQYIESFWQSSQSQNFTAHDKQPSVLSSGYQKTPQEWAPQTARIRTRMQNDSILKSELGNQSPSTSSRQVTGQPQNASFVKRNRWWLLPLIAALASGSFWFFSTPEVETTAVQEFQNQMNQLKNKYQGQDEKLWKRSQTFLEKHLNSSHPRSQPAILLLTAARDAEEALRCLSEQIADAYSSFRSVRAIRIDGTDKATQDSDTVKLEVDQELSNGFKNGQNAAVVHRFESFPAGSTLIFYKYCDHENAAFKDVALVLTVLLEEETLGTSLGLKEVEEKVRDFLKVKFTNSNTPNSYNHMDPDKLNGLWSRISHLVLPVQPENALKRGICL

Structure (SMILES)	composite z-score [1]	z-score [2]	composite z-score [3]	composite z-score [4]	composite z-score [5]	composite z-score [6]	composite z-score [7]	composite z-score [8]	composite z-score [9]	composite z-score [10]
CON=C(C)CCN1CCCc2nc(C)c(C)cc21	0.365	0.115	0.685	-0.209	-1.02	-0.0405	0.151	0.177	0.501	0.0599
CCOC(=O)[C@H](Cc1ccccc1)NC(=O)CCC1CC(OC(=O)NCc2ccc3c(c2)OCO3)CC2(CCCC(COC(=O)NCCCN3CCCC3=O)O2)O1 (stereo not given in full)	1.35	-1.93	0.56	0.972	0.356	-0.0607	-0.229	-0.0604	0.799	0.426
COC(=O)CC=C[C@@H](C)[C@@H](C=NOC[C@@H](O)COCc1ccco1)OC	0.134	0.674	0.999	-0.809	-2.21	-0.172	-0.243	-0.353	0.329	-0.741
CC(CCC(=O)OC[C@H]1O[C@H](C#Cc2ccccc2)C=C[C@@H]1Oc1ccc(C)cc1)=NO[C@H](C)c1cn([C@@H]2COC[C@H]2O)nn1	-0.231	-1.66	0.431	-0.411	-0.208	-0.0512	-0.138	0.354	-0.465	-0.493
CC(C)[C@@H](OCc1ccccc1)[C@H](C)CON=C1[C@H]2CCn3c(=O)n(-c4ccccc4)c(=O)n3[C@H]2[C@H](O)[C@@H]2O[C@H]12	0.416	-4.23	0.677	-0.404	-0.366	-0.147	-0.134	-0.124	-0.005	0.251
CO[C@@H]1COC(=O)[C@@H]2CCCN2C(=O)[C@@H](C)COC(=O)CCC[C@H]1C	0.212	-0.016	0.83	-0.0691	-0.911	-0.175	-0.0553	-0.346	0.883	0.482
COc1cccc([C@H]2Oc3ccc(OC)cc3C(=NO[C@@H](C)c3cc(-c4c(C)cc(C)cc4C)no3)[C@@H]2O)c1	-0.355	-1.71	-2.35	-0.831	0.668	-0.172	-0.195	0.0983	-0.589	-0.628
CCOC(=O)[C@H](Cc1ccccc1)NC(=O)CCC1CC(OC(=O)NCc2cccc3ccccc23)CC2(CCCC(COC(=O)NCC3CCCCC3)O2)O1 (stereo not given in full)	1.33	-1.48	0.643	0.297	-0.525	-0.0445	0.0596	-0.142	0.128	0.746
O=C1C=C[C@@H](O)[C@@H]2[C@@H]3C(=O)N(c4cccc(Oc5ccccc5)c4)C(=O)[C@@H]3CC[C@@H]12	0.242	-2.07	0.594	-0.203	-0.477	-0.152	-0.0626	-0.381	0.503	0.0671
COC(=O)[C@H](C)NC(=O)CCC1CC(OC(=O)NCc2ccc3c(c2)OCO3)CC2(CCCC(COC(=O)NCCC(C)C)O2)O1 (stereo not given in full)	1.37	-0.166	0.694	-0.107	-0.682	-0.0977	-0.0553	-0.0047	0.302	1.48
CCOC(=O)CCN1C(=O)[C@H]2[C@H]3[C@H](O)[C@H](O)CC(=NOCC=C(C)CCC=C(C)C)[C@@H]3CC[C@H]2C1=O	-0.401	-0.469	0.631	0.113	-0.672	-0.1	-0.179	-0.0827	0.166	-0.0599
CO[C@@H]1[C@H](O)CO[C@H]1C=Cc1ccccc1	0.258	-0.696	0.509	-0.0028	-0.144	0.0078	-0.16	-0.0563	0.0195	0.241
COC(=O)[C@H](C)NC(=O)CCC1CC(OC(=O)NCc2cccc3ccccc23)CC2(CCCC(COC(=O)NCCCN3CCCC3=O)O2)O1 (stereo not given in full)	1.28	-0.0695	0.943	0.895	0.0029	-0.124	-0.455	-0.436	0.919	0.39
CCN1C(=O)[C@H]2[C@H]3[C@H](O)[C@H](O)CC(=NOCC[C@@H]4C=C[C@H](OC(C)=O)[C@@H](COC(C)=O)O4)[C@@H]3CC[C@H]2C1=O	-0.263	-1.04	0.736	-0.207	-0.225	0.0102	0.0899	0.029	-0.359	0.391
Cc1ccc2[nH]c3nc(CCCn4ccnc4-c4ccccc4)nnc3c2c1	0.0596	-0.544	0.635	0.308	-1.02	-0.101	0.191	-0.344	0.666	0.335
CCOC(=O)[C@H](CC(C)C)NC(=O)CCC1CC(OC(=O)NCCc2ccc(F)cc2)CC2(CCCC(COC(=O)NCCCN3CCCC3=O)O2)O1 (stereo not given in full)	0.681	-1.2	0.491	0.116	-0.0004	0.0108	-0.2	-0.451	0.422	1.54
CCN1C(=O)[C@H]2[C@H]3[C@H](O)[C@H](O)CC(=NO[C@@H]4O[C@H](CO)[C@@H](O)[C@H](O)[C@H]4O)[C@H]3CC[C@H]2C1=O	0.442	1.2	0.486	-0.354	-1.04	-0.0529	0.204	0.117	0.196	0.497
